From PubChem BioAssay
For part of these data: Results with a measured potency or affinity are listed apart. Calls of active or inactive are those of the source. Unless noted, no rule for the calls is given here.

How the values were obtained:
[1] = antimalarial activity against Dd2 strain (AID 2302;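 active = growth inhibition above 50% at the single 2 µM test dose, taken to imply half-maximal potency below 2 µM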;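 also: 0% = DMSO untreated growth and 100% = chloroquine plus artemisinin killed control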); settings: P. falciparum Dd2 in RBCs, LDH growth readout, 72 h; at 2 µM; stronger effect = higher value
[2] = human hepatoma cell viability loss – ATP luminescence, cytotoxicity control for P. falciparum antimalarial project, primary screen (AID 2303;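 active = inhibition above 50%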;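 also: 0% = DMSO wells and 100% = digitonin-killed cells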); settings: HepG2 viability, 24-48 h, at 10 µM, stronger effect = higher value
[3] = target: L-lactate dehydrogenase (Plasmodium falciparum (isolate CDC / Honduras)) (UniProt Q27743); assay: PfLDH activity inhibition – cell lysate, 3D7 strain, counter-screen for P. falciparum growth inhibition project (AID 2304);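 also: 0% = vehicle and 100% = reference inhibitor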; settings: P. falciparum 3D7 crude extract, LDH APAD/NBT absorbance; at 2 µM; stronger effect = higher value
Chain of L-lactate dehydrogenase (Plasmodium falciparum (isolate CDC / Honduras)) (Q27743 whole entry, looked up): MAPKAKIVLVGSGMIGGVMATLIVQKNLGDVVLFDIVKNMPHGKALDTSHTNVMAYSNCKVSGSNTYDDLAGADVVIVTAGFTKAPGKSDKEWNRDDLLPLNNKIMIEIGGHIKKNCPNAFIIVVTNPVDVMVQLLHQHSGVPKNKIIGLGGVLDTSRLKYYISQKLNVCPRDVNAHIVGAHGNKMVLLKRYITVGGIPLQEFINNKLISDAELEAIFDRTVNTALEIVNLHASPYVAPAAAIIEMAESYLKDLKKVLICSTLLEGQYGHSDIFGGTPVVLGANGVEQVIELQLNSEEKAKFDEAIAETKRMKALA

[4] = inhibition of 3D7 malaria parasite growth – strain 3D7 (AID 2306);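 also: 0% = DMSO wells and 100% = chloroquine plus artemisinin control wells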; settings: P. falciparum 3D7 erythrocytic growth, LDH absorbance, 72 h; at 2 µM; stronger effect = higher value
[5] = target: Calcium-dependent protein kinase 1 (Plasmodium falciparum (isolate 3D7)) (UniProt P62344); assay: PfCDPK1 kinase inhibitors, biochemical, TCAMS library (AID 1159585; cut-off not given, nearly all actives have IC50 up to about 0.98 µM;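 also: inhibitors leave more ATP so luminescence rises with inhibition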); settings: recombinant PfCDPK1, Kinase-Glo ATP depletion luminescence
Chain of Calcium-dependent protein kinase 1 (Plasmodium falciparum (isolate 3D7)) (P62344 whole entry, looked up): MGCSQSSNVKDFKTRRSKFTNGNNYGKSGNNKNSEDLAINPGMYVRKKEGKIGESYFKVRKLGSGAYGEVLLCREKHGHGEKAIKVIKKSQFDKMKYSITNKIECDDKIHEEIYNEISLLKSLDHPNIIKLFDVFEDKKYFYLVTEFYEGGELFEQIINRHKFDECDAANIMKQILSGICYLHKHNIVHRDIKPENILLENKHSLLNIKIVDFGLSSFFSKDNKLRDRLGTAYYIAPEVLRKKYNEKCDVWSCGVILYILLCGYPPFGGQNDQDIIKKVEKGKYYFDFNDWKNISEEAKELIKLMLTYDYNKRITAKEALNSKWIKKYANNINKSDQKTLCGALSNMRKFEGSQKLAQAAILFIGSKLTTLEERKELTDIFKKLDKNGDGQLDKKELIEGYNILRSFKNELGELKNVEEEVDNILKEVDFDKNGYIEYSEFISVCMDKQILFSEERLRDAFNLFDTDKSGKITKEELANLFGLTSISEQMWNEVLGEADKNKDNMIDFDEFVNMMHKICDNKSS

[6] = target: Plasmodium falciparum protein kinase 6 (PK6, PF3D7_1337100) (UniProt Q8IDW1); assay: PfPK6 kinase inhibitors, biochemical, TCAMS library (AID 1159586); settings: recombinant PfPK6, Kinase-Glo ATP depletion luminescence
Chain of Plasmodium falciparum protein kinase 6 (PK6, PF3D7_1337100) (Q8IDW1 1-305): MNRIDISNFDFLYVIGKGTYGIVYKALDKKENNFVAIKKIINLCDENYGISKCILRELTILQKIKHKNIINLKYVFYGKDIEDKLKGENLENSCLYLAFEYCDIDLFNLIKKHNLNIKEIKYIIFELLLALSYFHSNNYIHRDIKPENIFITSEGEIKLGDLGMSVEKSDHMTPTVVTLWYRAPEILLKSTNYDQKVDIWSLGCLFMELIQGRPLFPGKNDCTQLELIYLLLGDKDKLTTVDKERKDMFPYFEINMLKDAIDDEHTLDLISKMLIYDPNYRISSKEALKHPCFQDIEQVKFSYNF

[7] = target: Protein kinase 7 (PK7), Plasmodium falciparum 3D7 (PF3D7_0213400) (UniProt Q7YTF7); assay: inhibition of Plasmodium PK7 catalytic activity – biochemical, TCAMS antimalarial set, Kinase-Glo luminescence (AID 1159587); settings: recombinant PfPK7, Kinase-Glo ATP depletion luminescence
Chain of Protein kinase 7 (PK7), Plasmodium falciparum 3D7 (PF3D7_0213400) (Q7YTF7 1-343): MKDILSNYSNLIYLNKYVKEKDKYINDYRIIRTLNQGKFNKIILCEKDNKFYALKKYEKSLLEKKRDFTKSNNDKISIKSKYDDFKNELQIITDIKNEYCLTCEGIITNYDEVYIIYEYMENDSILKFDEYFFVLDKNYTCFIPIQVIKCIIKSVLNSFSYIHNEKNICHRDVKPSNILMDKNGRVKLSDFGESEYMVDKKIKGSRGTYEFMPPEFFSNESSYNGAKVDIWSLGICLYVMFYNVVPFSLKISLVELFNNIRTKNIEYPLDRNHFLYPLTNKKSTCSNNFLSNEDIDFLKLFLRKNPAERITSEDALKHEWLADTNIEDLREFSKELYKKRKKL

[8] = target: Calcium-dependent protein kinase 4 (Plasmodium falciparum (isolate 3D7)) (UniProt Q8IBS5); assay: PfCDPK4 kinase inhibitors, biochemical, TCAMS library (AID 1159588; cut-off not given, nearly all actives have IC50 up to about 0.91 µM); settings: recombinant PfCDPK4, Kinase-Glo ATP depletion luminescence
Chain of Calcium-dependent protein kinase 4 (Plasmodium falciparum (isolate 3D7)) (Q8IBS5 whole entry, looked up): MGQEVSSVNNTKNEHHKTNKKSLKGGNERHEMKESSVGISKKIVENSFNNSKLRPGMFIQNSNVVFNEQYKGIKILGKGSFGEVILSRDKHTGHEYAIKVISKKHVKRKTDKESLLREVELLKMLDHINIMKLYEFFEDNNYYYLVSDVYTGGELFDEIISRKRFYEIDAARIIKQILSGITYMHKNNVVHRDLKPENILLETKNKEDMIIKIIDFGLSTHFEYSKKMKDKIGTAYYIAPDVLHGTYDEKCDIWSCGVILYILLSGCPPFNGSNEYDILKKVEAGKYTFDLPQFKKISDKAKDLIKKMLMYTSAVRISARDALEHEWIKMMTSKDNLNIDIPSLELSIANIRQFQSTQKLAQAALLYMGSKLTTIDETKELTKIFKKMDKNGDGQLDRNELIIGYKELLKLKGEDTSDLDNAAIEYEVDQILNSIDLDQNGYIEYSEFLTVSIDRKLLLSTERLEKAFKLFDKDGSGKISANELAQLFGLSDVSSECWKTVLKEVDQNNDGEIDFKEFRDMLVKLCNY

OC(CNC1CCCCC1)Cn1c2ccccc2c2ccccc21 (stereo not drawn)
active: growth inhibition [1] 92% | growth inhibition [4] 97%
inactive: inhibition [2] 11% | inhibition [3] 0% | outcome [5] | outcome [6] | outcome [7] | outcome [8]

CCOC(=O)CCCc1cc(NC2CCN(C)CC2)nc(Nc2ccc(OC)cc2)n1
inactive: growth inhibition [1] 17% | inhibition [2] 41% | inhibition [3] -2% | outcome [5] | outcome [6] | outcome [7] | outcome [8]
active: growth inhibition [4] 99%

CC1(C)N=C(N)N=C(N)N1c1ccc(Cl)c(Cl)c1
inactive: inhibition [3] 0% | outcome [5] | outcome [6] | outcome [7] | outcome [8]
active: growth inhibition [1] 56% | inhibition [2] 67% | growth inhibition [4] 95%

c1ccc(C(c2cccs2)N2CCN(Cc3ccc(OCCCN4CCCCC4)cc3)CC2)cc1 (stereo not drawn)
inactive: growth inhibition [1] 14% | inhibition [2] 41% | inhibition [3] 2% | outcome [5] | outcome [6] | outcome [7] | outcome [8]
active: growth inhibition [4] 91%

Cc1ccc(O)cc1Nc1ccnc2ccc(C(C)(C)C)cc12
active: growth inhibition [1] 100% | growth inhibition [4] 100%
inactive: inhibition [2] 6% | inhibition [3] 3% | outcome [5] | outcome [6] | outcome [7] | outcome [8]

Cc1ccc(Nc2nc(C)cc(Nc3cccc(NS(C)(=O)=O)c3)n2)cc1
inactive: growth inhibition [1] 8% | inhibition [2] -3% | inhibition [3] 0% | outcome [5] | outcome [6] | outcome [7] | outcome [8]
active: growth inhibition [4] 96%

C=CCc1c(C(=O)NCC23CC4CC(CC(C4)C2)C3)[nH]c2ccccc2c1=O
inactive: inhibition [2] 40% | inhibition [3] 2% | outcome [5] | outcome [6] | outcome [7] | outcome [8]
active: growth inhibition [1] 79% | growth inhibition [4] 86%

Cc1cc(-c2ccnc(Nc3cccc(C#N)c3)n2)cc(C)c1O
active: growth inhibition [1] 54% | inhibition [2] 50% | growth inhibition [4] 88%
inactive: inhibition [3] 5% | outcome [5] | outcome [6] | outcome [7] | outcome [8]

CC(CCON1C(N)=NC(N)=NC1(C)C)c1ccc(Cl)cc1 (stereo not drawn)
inactive: inhibition [3] -5% | outcome [5] | outcome [6] | outcome [7] | outcome [8]
active: growth inhibition [1] 97% | inhibition [2] 64% | growth inhibition [4] 93%

COc1ccc2nccc(N3CCC(CCNCc4cc5c(cn4)OCCO5)CC3)c2n1
inactive: inhibition [2] 18% | inhibition [3] 7% | outcome [5] | outcome [6] | outcome [7] | outcome [8]
active: growth inhibition [1] 101% | growth inhibition [4] 100%

COc1ccc(CCc2ccc(-c3c(C)[nH]c(C)c(Cl)c3=O)cc2)cc1
active: growth inhibition [1] 97% | growth inhibition [4] 98%
inactive: inhibition [2] -3% | inhibition [3] 3% | outcome [5] | outcome [6] | outcome [7] | outcome [8]

Cc1ccc(F)cc1S(=O)(=O)NCC(C)c1ccc(NC(=O)Nc2cccc(F)c2)cc1 (stereo not drawn)
inactive: growth inhibition [1] 5% | inhibition [2] 20% | inhibition [3] 2% | outcome [5] | outcome [6] | outcome [7] | outcome [8]
active: growth inhibition [4] 95%

CCc1nc2c(cnn2CC)c(NC2CCOCC2)c1CNC(=O)c1ccoc1C
active: growth inhibition [1] 87% | growth inhibition [4] 97%
inactive: inhibition [2] 6% | inhibition [3] 2% | outcome [5] | outcome [6] | outcome [7] | outcome [8]

COc1ccc2cc(C(=O)NC3CCC(CCN4CCc5cc(C#N)ccc5C4)CC3)[nH]c2c1 (stereo not drawn)
active: growth inhibition [4] 88%
inactive: growth inhibition [1] -1% | inhibition [2] 9% | inhibition [3] -10% | outcome [5] | outcome [6] | outcome [7] | outcome [8]

Cc1ccc(C2(C)CN(CCCOc3cccc(-c4ccc(C(=O)NC(C)C)cc4)c3)CCO2)cc1 (stereo not drawn)
active: growth inhibition [1] 89% | growth inhibition [4] 93%
inactive: inhibition [2] 15% | inhibition [3] 0% | outcome [5] | outcome [6] | outcome [7] | outcome [8]

CC[C@H](C)CNC(=O)c1ccc(-c2cccc(CN3CCC(N4CCCC4)CC3)c2)nc1
active: growth inhibition [4] 91%
inactive: growth inhibition [1] 7% | inhibition [2] -1% | inhibition [3] -7% | outcome [5] | outcome [6] | outcome [7] | outcome [8]

COc1cccc(C2=CC(c3ccccc3)n3ncc(C(=O)Nc4ccc(Cl)cc4)c3N2)c1 (stereo not drawn)
inactive: growth inhibition [1] 28% | inhibition [2] 7% | inhibition [3] -1% | outcome [5] | outcome [6] | outcome [7] | outcome [8]
active: growth inhibition [4] 88%

CCCc1cc(N2CCC(N(CC)CC)C2)nc(Nc2ccc(OC)cc2)n1 (stereo not drawn)
active: growth inhibition [4] 90%
inactive: growth inhibition [1] 4% | inhibition [2] 9% | inhibition [3] 4% | outcome [5] | outcome [6] | outcome [7] | outcome [8]

O=C(NC1CCC(N2CCC(c3nc4ccccc4s3)CC2)CC1)c1cc2ccccc2[nH]1 (stereo not drawn)
inactive: growth inhibition [1] 37% | inhibition [2] 23% | inhibition [3] -1% | outcome [5] | outcome [6] | outcome [7] | outcome [8]
active: growth inhibition [4] 94%

COc1cccc2sc(Nc3nc(-c4ccccn4)cs3)nc12
active: growth inhibition [1] 76% | growth inhibition [4] 94%
inactive: inhibition [2] 41% | inhibition [3] 4% | outcome [5] | outcome [6] | outcome [7] | outcome [8]

Nc1nc2c(cnn2CCCCCCCP(=O)(O)O)c(=O)[nH]1
active: growth inhibition [1] 91% | growth inhibition [4] 94%
inactive: inhibition [2] -3% | inhibition [3] 4% | outcome [5] | outcome [6] | outcome [7] | outcome [8]
